# Screening results (PubChem BioAssay)
# Shown are actives, neighbours in structure and some others; about 0.84% of the full set was active somewhere.
# SRC2 inh: inhibition of GAL4-SRC2 driven luciferase reporter, primary screen, SRC2 inhibitor project, cell-based, luminescence. inhibition, % at 9 µM. hit rate 0.17% among 370,000. HEK293 GAL4-SRC2 luciferase reporter. Nuclear receptor coactivator 2 (Homo sapiens), Q15596;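 active means inhibition above the mean inhibition of all tested compounds plus 3 SD, set per campaign, cut at about 52% in these data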;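 further: 0% = DMSO treated cells and 100% = cells given Gossypol at 36 µM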
# SRC3 inh: SRC3 coactivator transcriptional activity inhibitors, primary screen, cell-based, luminescence | Nuclear receptor coactivator 3 (Homo sapiens), Q9Y6Q9 | HEK293 GAL4-SRC3 luciferase reporter | inhibition, % at 3.6 µM | hit rate 0.17% among 360,000 | AID 588352, 2011;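 active means inhibition above a per-campaign cutoff, the mean of all compounds plus 3 SD, cut at about 60% in these data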;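 further: 0% = DMSO-treated cells and 100% = gossypol-treated cells at 36 µM; higher means less SRC3-driven luciferase light from the GAL4 reporter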
# Target sequence (Q9Y6Q9 whole entry, looked up, the tested form may be a part): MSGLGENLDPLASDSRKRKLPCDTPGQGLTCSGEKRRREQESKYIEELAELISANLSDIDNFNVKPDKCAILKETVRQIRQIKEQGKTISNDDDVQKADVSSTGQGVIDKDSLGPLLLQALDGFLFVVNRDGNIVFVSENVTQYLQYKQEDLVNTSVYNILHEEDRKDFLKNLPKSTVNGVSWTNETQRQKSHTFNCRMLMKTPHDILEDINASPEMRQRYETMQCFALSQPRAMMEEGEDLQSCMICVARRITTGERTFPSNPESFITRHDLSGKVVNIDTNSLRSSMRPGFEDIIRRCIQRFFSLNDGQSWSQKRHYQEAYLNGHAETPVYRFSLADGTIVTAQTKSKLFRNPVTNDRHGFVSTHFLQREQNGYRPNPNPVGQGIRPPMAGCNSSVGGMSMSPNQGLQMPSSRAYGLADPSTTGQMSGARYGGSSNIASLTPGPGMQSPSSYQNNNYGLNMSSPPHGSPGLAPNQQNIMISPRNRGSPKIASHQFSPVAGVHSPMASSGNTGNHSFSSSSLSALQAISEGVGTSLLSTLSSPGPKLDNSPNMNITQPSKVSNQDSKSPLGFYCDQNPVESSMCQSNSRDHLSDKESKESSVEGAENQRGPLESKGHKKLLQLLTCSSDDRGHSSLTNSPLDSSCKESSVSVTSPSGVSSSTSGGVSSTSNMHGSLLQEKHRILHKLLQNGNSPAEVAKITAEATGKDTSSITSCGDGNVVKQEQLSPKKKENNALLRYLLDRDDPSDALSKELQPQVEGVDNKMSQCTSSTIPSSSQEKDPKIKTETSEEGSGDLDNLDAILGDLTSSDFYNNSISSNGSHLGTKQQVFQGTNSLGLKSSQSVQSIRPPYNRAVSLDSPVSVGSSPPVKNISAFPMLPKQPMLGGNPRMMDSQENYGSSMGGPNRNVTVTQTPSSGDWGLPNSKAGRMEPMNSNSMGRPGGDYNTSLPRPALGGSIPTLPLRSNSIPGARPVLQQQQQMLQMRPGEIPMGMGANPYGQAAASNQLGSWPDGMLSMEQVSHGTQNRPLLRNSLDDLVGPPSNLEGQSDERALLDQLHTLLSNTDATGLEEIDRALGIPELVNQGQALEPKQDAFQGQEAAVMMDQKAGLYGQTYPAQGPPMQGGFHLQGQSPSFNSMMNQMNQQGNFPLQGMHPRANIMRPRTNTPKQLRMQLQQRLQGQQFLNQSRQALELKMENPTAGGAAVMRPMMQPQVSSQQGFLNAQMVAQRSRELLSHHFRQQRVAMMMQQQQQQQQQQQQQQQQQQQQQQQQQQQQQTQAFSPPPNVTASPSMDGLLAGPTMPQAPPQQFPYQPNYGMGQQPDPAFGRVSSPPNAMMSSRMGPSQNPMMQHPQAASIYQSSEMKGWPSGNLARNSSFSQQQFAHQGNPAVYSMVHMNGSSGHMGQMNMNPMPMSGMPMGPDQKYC
# NR2F2 inh: NR2F2 transcriptional activity inhibitors, primary screen, cell-based, luciferase reporter, HEK293T, luminescence; COUP transcription factor 2 (Homo sapiens), P24468; inhibition, % at 8.6 µM; HEK293T NGFI-A luciferase reporter; AID 686940, 2013; hit rate 0.7% among 370,000;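 active means inhibition above a per-plate cutoff, mean inhibition of test wells between control levels plus 3 SD, cut at about 38% in these data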;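 further: cells cotransfected with COUP-TFII expression vector driving the NGFI-A reporter; 0% = median of COUP-TF2 test wells and 100% = reporter-only cells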
# NCOA1 inh: SRC1 coactivator transcriptional activity inhibitors, primary screen, cell-based, luminescence. HEK293 GAL4-SRC1 luciferase reporter. hit rate 0.12% among 360,000. inhibition, % at 3.6 µM. AID 588354, 2011. Nuclear receptor coactivator 1 (Homo sapiens), Q15788;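 active means inhibition above the campaign mean plus 3 SD, with each screening campaign given its own cutoff, cut at about 60% in these data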;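 further: 0% = DMSO treated cells and 100% = gossypol at 36 µM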
# NR5A2 inv ag: LRH-1 (NR5A2) inverse agonists, primary screen, cell-based, luminescence, HEK293T, StAR-luciferase reporter; Nuclear receptor subfamily 5 group A member 2 (Homo sapiens), O00482; LRH-1 transfected, 24 h; inhibition, % at 3.6 µM; hit rate 0.13% among 360,000; AID 602396, 2012;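 active means inhibition above the mean inhibition of all tested compounds plus 3 SD, cut at about 73% in these data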;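 further: 0% = DMSO wells and 100% = reporter-only cells lacking LRH-1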
# Gal4-VP16 ctr: Gal4-VP16 luciferase reporter inhibitors, counter-screen for COUP-TFII antagonist project, cell-based, luminescence, HEK293; shares compounds with NR2F2 inh; inhibition, % at 8.5 µM; hit rate 25% among 2,500; AID 687007, 2013; in the data active means inhibition above about 13%
# NR2F2 inh conf: NR2F2 transcriptional activity inhibitors, confirmation, cell-based, luciferase reporter, HEK293, triplicate; inhibition, % at 8.5 µM; HEK293 NGFI-A luciferase reporter, luminescence; shares compounds with NR2F2 inh; hit rate 45% among 2,500;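 active means mean inhibition over three repeats above a set limit taken from the earlier primary screen, cut at about 38% in these data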;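 further: 100% = cells given the luciferase reporter alone without the COUP-TF2 vector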
# Numbers without * were called inactive; . = no result given.
SMILES,SRC2 inh,SRC3 inh,NR2F2 inh,NCOA1 inh,NR5A2 inv ag,Gal4-VP16 ctr,NR2F2 inh conf
COC(=O)c1cc(-c2ccccc2)c(=O)n2c1CCC2,-14.7,.,-10.1,.,.,.,.
CC(C)NC(=O)N1CCCN(c2nc3ccc(Cl)cc3s2)CC1,-16.0,9.0,41.4*,-5.8,12.3,-31.3,4.8
CC1(C)CC(=O)c2sc(N3CCCCC3)nc2C1,-41.0,-118.7,-10.6,-71.9,-64.2,.,.
Cc1ccc(NC(=O)c2cc(CC(C)C)nc3ccccc23)cc1,-16.2,11.3,16.6,-40.1,-3.3,.,.
CCN(c1ccccc1)S(=O)(=O)c1cc(C(=O)Nc2ccc(Br)cc2)ccc1F,24.5,26.5,64.7*,30.8,30.9,-5.3,40.7*
COc1cc(NC(=O)COc2cc(O)c3c(c2)OC(C)(C)CC3=O)cc(OC)c1OC,36.4,50.9,81.3*,43.1,58.9,3.0,80.6*
CCOC(=O)N1C/C(=C\c2ccccc2)C(=O)/C(=C/c2ccccc2)C1,-139.8,25.8,27.7,4.1,-1.6,.,.
c1ccc(-n2c(SCc3cccc4ccccc34)nnc2-c2ccncc2)cc1,3.7,.,4.4,.,.,.,.
CC[C@H](CCC(=O)N(c1ccccc1)c1ccccc1)c1ccc(C)cc1,-0.4,.,11.9,.,.,.,.
COc1ccc2nc(NC(=O)c3ccccc3C(=O)O)sc2c1,-37.0,-8.9,-1.7,-2.8,-3.5,.,.
COc1ccc(OC)c(S(=O)(=O)N2CCCC(c3noc(-c4ccc(C)cc4)n3)C2)c1 (centres undefined),9.9,.,4.7,.,.,.,.
O=C(NCC1COc2ccccc2O1)c1ccc(F)c(S(=O)(=O)N2CCOCC2)c1 (centres undefined),-8.5,9.6,7.4,-6.4,7.4,.,.
CN(C)CCNc1cccc2sc3ccc(O)cc3c(=O)c12,-87.0,21.2,-21.5,8.3,29.0,.,.
COc1ccc(CCC(=O)Nc2ccc(C)c(S(=O)(=O)N(C)C)c2)cc1OC,21.3,16.6,40.9*,13.2,28.8,0.8,15.3
Cc1cccc(N2CCN(S(=O)(=O)c3cc(-c4cc(C)no4)ccc3C)CC2C)c1 (centres undefined),26.4,30.1,33.7,29.8,13.6,.,.
Cc1cccc(NC(=O)CN2CCN(C(=O)CNC(=O)c3ccc(-c4ccccc4)cc3)CC2)c1C,-1.9,-2.9,55.1*,16.0,-7.8,-7.6,16.0
COc1ccc(/C=C2\SC(=S)N(CCCC(=O)NNC(=O)c3ccccc3O)C2=O)cc1,45.1,30.3,25.3,18.2,9.4,.,.
COC(=O)c1c(-c2ccccc2)[nH]c(-c2nccc3ccccc23)c1C(=O)OC,-14.3,-6.9,-23.2,-10.1,16.4,.,.
CCCCOc1ccc(C(=O)NC2CCCCN(Cc3cccc(Cl)c3)C2=O)cc1 (centres undefined),11.4,.,38.3*,.,.,-0.7,23.0
COc1cccc(OCc2cc(C(=O)N3CCC(c4ccncc4)CC3)no2)c1,17.5,18.3,48.9*,2.7,6.3,-2.2,30.9
O=C(CN1C(=O)c2ccccc2S1(=O)=O)c1ccc(F)cc1,32.4,46.0,39.6*,13.7,-15.9,-22.7,13.6
CCOc1ccc(Oc2ccccc2NC(=O)CSCC(=O)Nc2cc(C)on2)cc1,13.2,17.6,50.5*,-1.5,23.3,4.5,38.0*
Nc1ccc2c(c1)OC1(CCCC1)O2,66.1*,54.5,64.6*,50.5,25.6,-10.4,11.3
Cc1ccc(S(=O)(=O)NCc2ccc(C(=O)N3CCN(Cc4ccccc4)CC3)cc2)cc1,16.5,16.0,48.2*,19.1,20.4,-3.0,21.7
COc1ccc(S[C@]2(C(=O)N(C)C)CC(=O)N[C@@H]2c2ccc(OC)cc2)cc1,-21.0,.,-23.6,.,.,.,.
SMILES,SRC2 inh,SRC3 inh,NR2F2 inh,NCOA1 inh,NR5A2 inv ag,Gal4-VP16 ctr,NR2F2 inh conf
C[C@H]1C(=O)N2[C@@H](C[C@]3(c4c[nH]c5ccccc45)c4ccccc4N(S(=O)(=O)c4ccccc4)[C@H]23)C(=O)N1C,.,.,0.6,.,.,.,.
CN(C)c1ccc(C2Nc3ccccc3C(=O)N2CCCN2CCOCC2)cc1 (centres undefined),38.6,12.2,46.9*,15.7,9.0,-11.5,-15.2
CN(C)c1ccc(/C=N/N=C2/NC(=O)/C(=C/c3ccc([N+](=O)[O-])cc3)S2)cc1,25.0,13.8,40.8*,26.1,-3.6,-57.6,35.7
Cc1c(C(=O)NCc2ccc(Cl)c(Cl)c2)sc(=O)n1Cc1ccc(S(C)(=O)=O)cc1,13.2,-3.7,85.3*,5.5,12.9,-8.0,3.9
O=C(NNC(=O)c1cccc(S(=O)(=O)N2CCc3ccccc32)c1)c1ccccc1,-11.3,22.8,40.9*,-14.8,16.2,8.2,34.1
O=C(CSc1nnc(Cc2cccs2)n1-c1ccccc1)Nc1ccccc1-c1ccccc1,2.7,.,4.4,.,.,.,.
O=C(c1cc(COc2ccc3ncccc3c2)on1)N1CCCC1,-12.7,1.3,45.6*,-8.0,4.3,-40.2,23.9
O=C(C1CCCCC1)n1ccc2ccc(-c3ccc4ccn(Cc5ccccc5)c4c3)cc21,6.7,.,15.4,.,.,.,.
NC1=C(Br)C(=O)c2ncccc2C1=O,74.6*,88.0*,81.2*,83.4*,95.2*,91.8*,93.2*
CCC1CCCCN1C(=O)c1c(-c2ccccc2)noc1C (centres undefined),18.6,-1.0,18.9,-8.1,6.5,.,.
O=C1N2Cc3ccccc3C2CS(=O)(=O)N1CCc1ccccc1 (centres undefined),-14.2,.,-16.1,.,.,.,.
O=C(NC1CCCCN(Cc2cccc(Cl)c2)C1=O)c1ccc(F)cc1 (centres undefined),-19.7,.,-6.3,.,.,.,.
